Molecules are shown by their SMILES. About 83,000 compounds went through this panel and 20% of them were active in at least one assay; those are over-represented in the sample as a whole.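 Compound tested at a single concentration for 48 hours in 96-well plates; a percent growth value below 10 was scored as active.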 Active and inactive are the calls of the source.

For the assay, the system named is OVCAR-5 ovarian. Description: NCI-60 one-dose screen, 48 h (100 = growth as untreated, 0 = no growth, -100 = all killed). The note with it: 10 µM unless noted.
Turning to `CCN1C(=O)N(CC)C2SC(N/N=C/c3cccs3)=NC21` (centres undefined), the growth was 43.6% (inactive). Consider `O=C1NC(=O)/C(=C/c2ccc(OCc3cc4ccccc4nc3Cl)cc2)S1`, for which the growth was 114% (inactive). Take `O=C(NNc1nc2cc(F)c(F)cc2n2cccc12)c1ccncn1`: the growth was 39% (inactive). Take `C#C[C@]1(O)CC[C@H]2[C@@H]3CC=C4c5sc(Nc6nc(C)cc(OC)n6)nc5CC[C@]4(C)[C@H]3CC[C@@]21C`: the growth is 78.8% (inactive). As to `CCNC(=O)Oc1ccc(/C(=C(/C)c2ccc(Cl)cc2)c2ccc(OCCN3CCCC3)cc2)cc1`, the growth is 90.5% (inactive). Then `O=C(NNc1nc2cc(F)c(F)cc2n2cccc12)c1cccnn1`, with 42.5% (inactive). For `O=C(O)CNS(=O)(=O)c1ccc(Oc2ccc(S(=O)(=O)NCC(=O)O)cc2)cc1`, the growth was 101% (inactive). Then `Cc1cc(NS(=O)(=O)c2ccc(-c3cnc(C4CC4)o3)cc2)ccc1I`, with 54.6% (inactive). Turning to `COc1ccc(C(=O)c2c(N)c(C#N)cn2-c2cccc(OC)c2)cc1`, the growth was 56.9% (inactive). The same measure for `COc1ccc(CCN2C(=O)CSC2=S)cc1OC`: 104% (inactive); for `Cc1ccc(/C=C/CC(=O)Nc2ccc(C(=O)Nc3ccc(F)cc3N)cc2)cn1`: 55.7% (inactive); for `O=C(NNc1nc2cc(F)cc(F)c2n2cccc12)c1ccncn1`: 40.9% (inactive). The same measure for `C[C@H]1[C@H](C)CC[C@]2(COC(=O)c3cccnc3)CC[C@]3(C)C(=CC[C@@H]4[C@@]5(C)CCCNC(C)(C)[C@@H]5CC[C@]43C)[C@H]12`: 90.9% (inactive). Regarding `Fc1ccccc1/C=C(/C1=NCCN1)n1cnc2ccccc21`, the growth is 94.8% (inactive).

These data come from PubChem BioAssay (NCI).
